Experiment [1] can be described thus: qHTS to identify inhibitors of the type 1 interferon - major histocompatibility complex class I in skeletal muscle: primary screen against the NCATS Pharmaceutical Collection (AID 1347407).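 Further: luminescence of HiBiT knocked into endogenous HLA-B as interferon-induced MHC class I level.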 Further: potency means the concentration at half of the fitted maximal effect. The gist of the method: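 Compounds […] were added to CRISPR-engineered HLA-B-HiBiT C25cl48 human myoblasts with 4.0 ng/ml IFN-beta. After 24 hrs at 37 C, cells were lysed and HiBiT luminescence measured.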
For orientation: Quantitative high-throughput screening tests each substance at several concentrations.

Experiment [2] has as its target Protein phosphatase 1D (Homo sapiens) (UniProt O15297). Description: RapidFire Mass Spectrometry qHTS Assay for Modulators of WT P53-Induced Phosphatase 1 (WIP1) (AID 1347424). Further: potency means the concentration at half of the fitted maximal effect.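 On activity change, negative = inhibition: series mostly up to about 63 µM; plate controls were DMSO wells for no effect and GSK830371 inhibitor control at 10 µM for full effect.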 In a few lines:
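RapidFire MS readout of dephosphorylated VEPPL-S-QETFS product, with 1 uM isotope-labelled peptide standard. Reaction: 10 nM WIP1, 2 uM phosphopeptide substrate, 5 min, room temperature, after 1 h compound preincubation; stopped with 0.5% formic acid.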

The target is the same in experiment [3]. Description: Rhodamine-PBP qHTS Assay for Modulators of WT P53-Induced Phosphatase 1 (WIP1) (AID 1347425). Further: % of control where 0% means no effect. The gist of the method:
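Read-out: Rhodamine-PBP fluorescence (ex 525/em 598 nm) for released Pi, read each minute for 11 min after adding 10 uM VEPPL-pS-QETFS; signal taken as f1 minus pre-substrate f0. Enzyme 5 nM WIP1 with 1 hr room-temperature compound preincubation.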

A short description of experiment [4]: qHTS to identify inhibitors of the type 1 interferon - major histocompatibility complex class I in skeletal muscle: primary screen against the NCATS Mechanism Interrogation Plate v5.0 (MIPE) Libary (AID 1347411).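 Further: plate controls were vehicle for no effect and reference inhibitor for full effect; nearly all actives have a fitted effect of over 65% in size.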 In a few lines:
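Luminescence from CRISPR HiBit-tagged endogenous HLA-B in human myoblasts reported MHC class I level after 24 h of IFN-beta (4 ng/ml) plus compound. Compounds ran as 11-point 1:3 series, top 46 uM final.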

Experiment [5] in a line: Primary qHTS for inhibitors of La Crosse Virus (LACV) - induced cell death in SH-SY5Y cells (AID 1508616).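 Further: top concentration of the series differs between compounds; 0% = infected DMSO wells and 100% = uninfected DMSO wells; higher means more rescue of cells from virus-induced death.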 The gist of the method: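 Rescue of virus-induced death was read as ATPLite luminescence after 6 days at 37C, scaled between DMSO wells with LACV and without virus. Cells were SH-SY5Y, 6000/well, infected at 0.01 MOI after compound addition.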
Experiment [6] in a line: ZIKV-mCherry secondary qHTS for Zika virus inhibitors (AID 1347158). Further: top concentration of the series differs between compounds. In a few lines: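 Percent infection is the share of Hoechst-identified Vero nuclei with mCherry signal above 450 RFU (3 SD over negative controls). Cells were infected with recombinant ZIKV-mCherry at MOI 1 after compound addition and imaged 48–72 h later.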
In experiment [7] the test system is Zika virus NS2B-NS3 protease (linked). Kind of experiment: 384 well plate NINDS AMC confirmatory qHTS for Zika virus inhibitors (AID 1347163). Further: nearly all actives have a fitted effect of over 50% in size. Further: potency means the concentration at half of the fitted maximal effect.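 On activity change, negative = inhibition: linked protease at 5 30 or 60 nM final depending on run; fluorescence of AMC released from Ac-VKTGKR-AMC peptide cleaved by the protease; top concentration of the series differs between compounds; 0% = no-inhibitor control and -100% = no-enzyme control.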 In a few lines: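 Fluorescence at 355/460 nm was read after 25 minutes of cleavage of 30 microM Ac-VKTGKR-AMC at room temperature, in the dark. Before substrate addition, compounds (up to 1 mM final) sat ~15 minutes with 5, 30 or 60 nM linked protease. Signals were normalized to no-enzyme and no-inhibitor wells.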

Experiment [8] deals with Zika virus NS2B-NS3 protease (linked construct). Kind of experiment: 384 well plate NINDS Rhodamine confirmatory qHTS for Zika virus inhibitors (AID 1347164). Further: potency means the concentration at half of the fitted maximal effect; nearly all actives have a fitted effect of over 65% in size. As to conditions: rhodamine-110 peptide substrate fluorescence. The gist of the method: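 Fluorescence at 485/538 nm was measured 25 minutes after adding 10 microM Ac-LKRR-Rd substrate, in the dark at room temperature. The protease (5, 30 or 60 nM final) had been preincubated ~15 minutes with compound; aprotinin as control.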

Experiment [9] can be described thus: Vero cells viability qHTS for Zika virus inhibitors (AID 1347167). Further: on the % scale 0 is the no-effect control and ±100 the full control effect. In a few lines: (§1)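 qHTS titration; 24-48 h compound exposure, 37 degrees C/5% CO2; DMEM, 4% FBS; CellTiter Glo ATP luminescence.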
A short description of experiment [10]: HepG2 cells viability qHTS for Zika virus inhibitors (AID 1347168). Further: on the % scale 0 is the no-effect control and ±100 the full control effect. The gist of the method:
as §1

Experiment [11] is described as follows: Tertiary RLuc qRT-PCR qHTS assay for Zika virus inhibitors (AID 1347169). Further: top concentration of the series differs between compounds; on the % scale 0 is the no-effect control and ±100 the full control effect; nearly all actives have a fitted effect of over 55% in size. In a few lines:
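Orthogonal cell-based readout: luminescence measured 1-1.5 hrs after adding live-cell Renilla substrate to Vero cells that had been infected with ZIKV-RLuc (MOI 1-2) post-compound, incubated 48-72 hrs at 37 degrees C.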
(Quantitative PCR measures a nucleic acid by following its amplification.)

A short description of experiment [12]: Confirmatory screen NINDS Rhodamine qHTS for Zika virus inhibitors (AID 1347161). Further: potency means the concentration at half of the fitted maximal effect; nearly all actives have a fitted effect of over 60% in size. The gist of the method: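 Purified NS2B-NS3 protease with the NS2B hydrophilic domain joined by a flexible linker (25 nM) in 10 mM Tris-HCl pH 8.0, 0.01% Tween 20, preincubated 15 min at RT with compound; Rhodamine110 peptide substrate 1.5 µM; fluorescence change over 15 min; 4-parameter Hill fit.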

Experiment [13] addresses Lysine-specific demethylase 5B (Homo sapiens) (UniProt Q9UGL1). Kind of experiment: Optimization screen for KDM5B Histone Demethylases FDH coupled qHTS against the LOPAC library (AID 1347166). Further: 0% is about no effect. The gist of the method:
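KDM5BDeltaAP (200nM final) in 50mM HEPES pH 7.5, 0.01% Tween-20 was preincubated with compound for 10 min at room temperature. A substrate mix of 12.5uM H3K4Me3, 25uM a-ketoglutarate, ascorbate, Fe2+, NAD+ and formaldehyde dehydrogenase was then added. NADH fluorescence (340/450 nm) was read initially and after 30 min.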

The nature of experiment [14]: qHTS to identify inhibitors of the type 1 interferon - major histocompatibility complex class I in skeletal muscle: primary screen against the NCATS LOPAC collection (AID 1347405).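 Further: lytic HiBiT luminescence reporting HLA-B protein level; on the % scale 0 is the no-effect control and ±100 the full control effect.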 The gist of the method: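 After 24 h at 37 C with compounds (7-point, 1:4.3 dilutions, 46 uM top final) plus 4 ng/ml IFN-beta, luminescence from lytic HiBiT detection was measured. HLA-B*08:01 in C25cl48 myoblasts carried an endogenous C-terminal HiBiT tag; medium lacked dexamethasone.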

Experiment [15] can be described thus: qHTS for inhibitors of adenylyl cyclases using a fission yeast platform: a pilot screen against the NCATS LOPAC library (AID 1347410).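 Further: plate controls were DMSO vehicle for no effect and DPI positive control for full effect.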 In a few lines: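 GFP from fbp1-GFP reporter, read by Acumen laser cytometry, indicates AC inhibition in fission yeast expressing AC9, GNAS and PDE4D2. Cells grown 18 h in the dark at 30C with compounds, final up to 57 uM.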

A short description of experiment [16]: Validation qHTS assay for inhibitors of Activation Induced Cytidine Deaminase (AID): UDG Counterscreen signal (AID 1347427). Further: 0% is about no effect. In a few lines:
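Fluorescence at 560 nm excitation, 665 nm emission reports UDG signal after 250 mM NaOH (2x) addition and 30 min. Enzymes (AID 1 uM, UDG 2 U/mL, at 4/3x) preincubated 10 min with compound, then 4 h with 4x 250 nM DJC20/DJC23 substrate at room temperature.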

Experiment [17] concerns the target Single-stranded DNA cytosine deaminase (Homo sapiens) (UniProt Q9GZX7). Kind of experiment: Validation qHTS assay for inhibitors of Activation Induced Cytidine Deaminase (AID): AID signal (AID 1347429). Further: on the % scale 0 is the no-effect control and ±100 the full control effect. The gist of the method: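 Compounds (final up to 114 uM) preincubated with AID plus UDG; 250 nM DJC20/DJC23 substrate mix (4x stock) added, 4 hr at room temperature, then NaOH, 30 min. Read 1 fluorescence at 540 nm excitation, 590 nm emission.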

For experiment [18], the system named is Zika virus NS2B-NS3 protease (unlinked complex). Description: Primary screen GU Rhodamine qHTS for Zika virus inhibitors: Unlinked NS2B-NS3 protease assay (AID 1347159). Further: on the % scale 0 is the no-effect control and ±100 the full control effect; nearly all actives have a fitted effect of over 60% in size. In a few lines:
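Buffer 10 mM Tris-HCl pH 8.0, 0.01% Tween 20. Unlinked protease 25 nM; compound preincubation 15 min, RT, protected from light. Substrate Rhod110, 1.5 microM; ~15% conversion in 15 min.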

Experiment [19] concerns Zika virus NS2B-NS3 protease (linked construct). Kind of experiment: Primary screen NINDS Rhodamine qHTS for Zika virus inhibitors (AID 1347160). Further: on the % scale 0 is the no-effect control and ±100 the full control effect; nearly all actives have a fitted effect of over 55% in size. The gist of the method:
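Aprotinin served as in-plate control. Conditions: 25 nM linked NS2B-NS3, pH 8.0 Tris buffer, titrated compounds, 15 min preincubation and 15 min reaction with 1.5 microM Rhod110 substrate at room temperature.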

The target of experiment [20] is Calcium and integrin-binding protein 1 (Homo sapiens) (UniProt Q99828). Description: Confirmatory qHTS for Identification of Calcium Integrin Binding Protein 1 (CIB1) Competitor (AID 1508617). Further: on the % scale 0 is the no-effect control and ±100 the full control effect; nearly all actives have a fitted effect of over 65% in size. The gist of the method: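 Fluorescence polarization competition: CIB1-GST (1 uM final) in 5 mM HEPES pH 7.4, 125 mM NaCl, 5 mM CaCl2, 0.01% Tween20 preincubated 15 min RT with compound (up to 114 uM), then FITC-alphaIIb peptide (100 nM) added, 15 min RT.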
Chain of Calcium and integrin-binding protein 1 (Homo sapiens) (Q99828 whole entry, looked up): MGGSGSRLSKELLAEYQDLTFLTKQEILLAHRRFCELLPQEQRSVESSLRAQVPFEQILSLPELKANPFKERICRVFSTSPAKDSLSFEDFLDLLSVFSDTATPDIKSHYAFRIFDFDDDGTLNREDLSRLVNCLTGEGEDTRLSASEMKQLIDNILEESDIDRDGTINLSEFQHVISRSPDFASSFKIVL

Each structure is given as a SMILES string. Several values for one entry are separate records, joined by “and”; a condition that tells them apart may be missing. Equal values may be shown once. A number with no mark means an inactive call. Records with an inconclusive call do not appear. Activity calls are given as the source filed them. The call rests on the fitted dose curve; in most records, active means well fitted curve in the direction sought with a large enough effect; inconclusive means small, poorly fitted or top-dose-only effect, or another doubt; inactive means no such curve, though single readings can be large; an effect the other way counts as inactive or inconclusive.

Chain of Protein phosphatase 1D (Homo sapiens) (O15297 whole entry, looked up): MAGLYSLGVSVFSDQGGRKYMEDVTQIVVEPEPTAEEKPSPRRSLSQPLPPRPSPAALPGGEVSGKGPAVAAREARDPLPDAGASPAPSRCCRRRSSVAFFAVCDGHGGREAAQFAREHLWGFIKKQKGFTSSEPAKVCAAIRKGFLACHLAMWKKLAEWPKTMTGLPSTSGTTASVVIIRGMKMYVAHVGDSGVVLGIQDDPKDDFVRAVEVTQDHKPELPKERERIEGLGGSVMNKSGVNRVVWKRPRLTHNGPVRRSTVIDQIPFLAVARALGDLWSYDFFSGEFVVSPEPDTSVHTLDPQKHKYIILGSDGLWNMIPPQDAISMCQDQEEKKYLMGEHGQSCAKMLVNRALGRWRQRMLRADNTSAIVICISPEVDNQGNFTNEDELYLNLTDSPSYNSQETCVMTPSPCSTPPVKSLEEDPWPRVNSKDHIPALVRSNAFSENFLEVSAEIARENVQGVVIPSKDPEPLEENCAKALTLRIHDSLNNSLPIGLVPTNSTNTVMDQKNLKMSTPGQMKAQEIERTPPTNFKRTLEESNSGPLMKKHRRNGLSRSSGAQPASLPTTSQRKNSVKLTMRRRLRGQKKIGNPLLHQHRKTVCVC
Chain of Lysine-specific demethylase 5B (Homo sapiens) (Q9UGL1 whole entry, looked up): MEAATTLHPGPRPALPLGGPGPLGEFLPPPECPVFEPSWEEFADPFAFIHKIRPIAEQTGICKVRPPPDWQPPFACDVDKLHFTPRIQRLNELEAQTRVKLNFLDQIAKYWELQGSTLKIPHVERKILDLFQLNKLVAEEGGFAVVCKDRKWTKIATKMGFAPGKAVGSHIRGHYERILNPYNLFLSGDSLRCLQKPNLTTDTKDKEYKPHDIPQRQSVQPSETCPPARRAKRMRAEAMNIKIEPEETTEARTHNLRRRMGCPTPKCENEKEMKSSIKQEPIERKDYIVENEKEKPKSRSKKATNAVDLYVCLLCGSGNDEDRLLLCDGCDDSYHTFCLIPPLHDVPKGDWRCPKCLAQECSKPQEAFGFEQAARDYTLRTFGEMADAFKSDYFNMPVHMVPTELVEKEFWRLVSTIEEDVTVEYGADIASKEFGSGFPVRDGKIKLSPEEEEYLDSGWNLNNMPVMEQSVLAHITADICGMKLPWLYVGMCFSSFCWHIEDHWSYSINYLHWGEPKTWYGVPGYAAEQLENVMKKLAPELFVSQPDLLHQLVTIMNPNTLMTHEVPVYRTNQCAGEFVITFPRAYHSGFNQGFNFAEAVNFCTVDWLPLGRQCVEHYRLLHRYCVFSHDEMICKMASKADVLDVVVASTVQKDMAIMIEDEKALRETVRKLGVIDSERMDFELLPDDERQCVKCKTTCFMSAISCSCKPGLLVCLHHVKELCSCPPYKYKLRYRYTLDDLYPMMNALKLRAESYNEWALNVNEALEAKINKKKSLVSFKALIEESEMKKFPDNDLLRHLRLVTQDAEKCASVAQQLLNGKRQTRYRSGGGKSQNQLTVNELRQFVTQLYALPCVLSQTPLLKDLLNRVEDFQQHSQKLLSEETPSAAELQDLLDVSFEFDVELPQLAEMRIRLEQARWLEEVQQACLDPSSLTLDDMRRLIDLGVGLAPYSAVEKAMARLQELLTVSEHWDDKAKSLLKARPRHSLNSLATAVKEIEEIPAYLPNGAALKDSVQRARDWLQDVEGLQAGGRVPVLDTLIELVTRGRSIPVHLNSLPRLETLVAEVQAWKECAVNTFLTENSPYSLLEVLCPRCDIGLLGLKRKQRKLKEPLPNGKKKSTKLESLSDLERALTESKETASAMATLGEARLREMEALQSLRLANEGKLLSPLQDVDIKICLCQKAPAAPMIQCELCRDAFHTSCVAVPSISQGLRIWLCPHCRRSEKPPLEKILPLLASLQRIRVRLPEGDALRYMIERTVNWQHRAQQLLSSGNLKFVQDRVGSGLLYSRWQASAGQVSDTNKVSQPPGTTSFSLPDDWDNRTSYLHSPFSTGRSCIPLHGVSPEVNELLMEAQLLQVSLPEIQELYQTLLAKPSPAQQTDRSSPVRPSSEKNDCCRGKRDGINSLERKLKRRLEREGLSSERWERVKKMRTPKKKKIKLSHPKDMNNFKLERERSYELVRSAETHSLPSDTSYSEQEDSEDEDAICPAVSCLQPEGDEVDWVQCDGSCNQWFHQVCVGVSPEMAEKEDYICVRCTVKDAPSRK
Chain of Single-stranded DNA cytosine deaminase (Homo sapiens) (Q9GZX7 whole entry, looked up): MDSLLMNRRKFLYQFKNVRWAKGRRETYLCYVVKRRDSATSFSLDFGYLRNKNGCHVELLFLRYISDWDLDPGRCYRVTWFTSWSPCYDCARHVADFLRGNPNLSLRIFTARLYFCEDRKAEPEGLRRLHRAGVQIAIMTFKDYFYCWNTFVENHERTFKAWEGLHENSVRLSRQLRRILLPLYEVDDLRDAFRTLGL

For the compound `CCOc1ccccc1OCCN[C@H](C)Cc1ccc(OC)c(S(N)(=O)=O)c1`, the Potency result in experiment [1] and in [2] was “inactive” each time. Besides, the compound was called inactive in experiment [3].
With `Clc1cccc(C(c2ccc3nc[nH]c3c2)n2ccnc2)c1` (stereo not drawn), the Potency entry in [1], in [4] and in experiment [2] was “inactive” throughout. The call in [3] and in [5] was inactive.
Turning to `C=C1c2cccc(O)c2C(O)=C2C(=O)[C@]3(O)C(O)=C(C(N)=O)C(=O)[C@@H](N(C)C)[C@@H]3[C@@H](O)[C@H]12`, the call in [6], in experiment [9] and in [5] was inactive. For the same compound, the Potency is 8.91 µM (active) and 316 µM (active) in experiment [7]; 251 µM (active) in experiment [8]; 28.2 µM (active) in experiment [2]. Moreover, the Potency result in experiment [10] and in experiment [11] was “inactive” each time.
`CC(=O)O[C@]1(C(C)=O)CC[C@H]2[C@@H]3C=C(C)C4=CC(=O)CC[C@]4(C)[C@H]3CC[C@@]21C`: the Potency entry in experiment [1], in [4] and in experiment [2] was “inactive” each time. Moreover, the compound was classed as inactive in [3] and in experiment [5].
For the compound `C#C[C@]1(O)CC[C@H]2[C@@H]3CCC4=CC(=O)CC[C@@H]4[C@H]3CC[C@@]21CC`, the Potency entry in experiment [1], in experiment [4] and in [2] was “inactive” in each case. Further, the compound was called inactive in experiment [3] and in [5].
As to `O=C(O)C(Cc1cc(I)c(O)c(I)c1)c1ccccc1` (stereo not drawn), the Potency in experiment [12] is 50.1 µM (active); in experiment [8], 112 µM (active). Besides, the activity change, negative = inhibition in experiment [11] is -2.94% [at 1.74 µM]. Moreover, the Potency result in experiment [1] was “inactive”. Besides, the call in [3] and in [5] was inactive.
On to `Nc1nc(Cl)nc2c1ncn2[C@@H]1O[C@H](CO)[C@@H](O)[C@@H]1F`, for which the Potency result in [1], in experiment [4] and in experiment [2] was “inactive” throughout. The compound was called inactive in [3] and in experiment [5].
As for `CCC(CC)(CC(=O)Nc1cccc(/C=C/c2nc(C3CCC3)cs2)c1)C(=O)O`, the result in experiment [6], in experiment [9] and in experiment [5] was inactive. In addition, the Potency in experiment [12] was 22.1 µM (active). Further, the Potency entry in experiment [7], in experiment [10], in experiment [11], in [1] and in [2] was “inactive” in each case.
`CC(C)(C)NC[C@H](O)COc1nsnc1N1CCOCC1`: the compound was called inactive in [13], in [14], in experiment [15], in experiment [3], in [16] and in experiment [17]. The outcome in [5] was inactive. For the same compound, in experiment [1], the Potency result is “inactive”.
As to `O=C(CCCN1CC=C(n2c(=O)[nH]c3ccccc32)CC1)c1ccc(F)cc1`, the result in experiment [18], in experiment [19], in [3] and in experiment [5] was inactive. Moreover, the Potency result in [1] is “inactive”.
With `C[C@@]12C(=O)OC(=O)[C@]1(C)C1CCC2O1`, the Potency in [1] was 13.3 µM (active). Also, the Potency entry in [2] was “inactive”. The call in [3] was inactive.
With `COc1cc([C@H]2Oc3cc([C@H]4Oc5cc(O)cc(O)c5C(=O)[C@@H]4O)ccc3O[C@@H]2CO)ccc1O`, the Potency entry in experiment [1], in [4], in [2] and in experiment [20] was “inactive” each time. Also, the outcome in [3] and in experiment [5] was inactive.

The record behind these values is PubChem BioAssay (NCATS).
